Results on 78 compounds are retold here after the antibiotic and cytotoxicity screens of Wong et al. (2023).

Structures are written as SMILES. Screen size: about 39,000 compounds; about 3,300 (8.5%) were called active. The full list was thinned out, with actives kept by preference.

For this test, the system named is HepG2. Put plainly: cytotoxicity call (relative viability < 0.9). Conditions: 10 µM.
Consider `CCC(=O)N[C@H]1CC[C@@H](CC(=O)OC)O[C@@H]1CO`, for which the cytotoxicity call is “inactive”.
As for `C[C@H]1CCCCO[C@H](CN(C)Cc2ccc3c(c2)OCO3)[C@@H](C)CN([C@@H](C)CO)C(=O)c2cc(NC(=O)C3CCCCC3)ccc2O1`, the cytotoxicity call is “inactive”.
For `Brc1cccc2ocnc12`, the cytotoxicity call was “inactive”.
As to `Cc1ccccc1NC(=O)CC(C)C`, the cytotoxicity call is “inactive”.
Consider `C[C@@H]1CN([C@@H](C)CO)C(=O)c2cc(NC(=O)Nc3cccc4ccccc34)ccc2O[C@H]1CN(C)Cc1ccccc1`, for which the cytotoxicity call was “inactive”.
For the compound `C[C@@H]1CCCCO[C@@H](CN(C)Cc2ccncc2)[C@@H](C)CN([C@H](C)CO)C(=O)c2cc(NS(C)(=O)=O)ccc2O1`, the cytotoxicity call is “inactive”.
On to `COc1ccc(S(=O)(=O)N[C@@H]2C=C[C@H](CC(=O)NCCc3ccncc3)O[C@H]2CO)cc1`, for which the cytotoxicity call was “inactive”.
Take `C[C@@H]1CCCCO[C@@H](CN(C)Cc2ccc(Cl)c(Cl)c2)[C@H](C)CN([C@@H](C)CO)C(=O)c2cc(NC(=O)Nc3ccc(C(F)(F)F)cc3)ccc2O1`: the cytotoxicity call is “active”.
Regarding `CN[C@@H]1[C@@H](C)O[C@@H](O[C@H]2[C@H](C)O[C@@H](O[C@@H]3/C(C)=C/C[C@@H]4C[C@@H](C[C@]5(C=C[C@H](C)[C@@H](C(C)C)O5)O4)OC(=O)[C@@H]4C=C(C)[C@@H](O)[C@H]5OC/C(=C\C=C\[C@@H]3C)[C@]54O)C[C@@H]2OC)C[C@H]1OC`, the cytotoxicity call was “active”.
Consider `Cc1noc(C)c1S(=O)(=O)Nc1ccc2c(c1)C(=O)N([C@H](C)CO)C[C@H](C)[C@@H](CN(C)Cc1ccc(Cl)c(Cl)c1)OCCCC[C@@H](C)O2`, for which the cytotoxicity call was “inactive”.
Take `C[C@@H]1CN([C@@H](C)CO)C(=O)c2cccc(NS(=O)(=O)c3ccc(Cl)cc3)c2O[C@@H]1CN(C)Cc1ccc(C(F)(F)F)cc1`: the cytotoxicity call was “active”.
In the case of `COc1ccc(CN(C)C[C@@H]2OCCCC[C@@H](C)Oc3ccc(NC(=O)Nc4ccc(C(F)(F)F)cc4)cc3C(=O)N([C@@H](C)CO)C[C@@H]2C)cc1`, the cytotoxicity call was “active”.
For the compound `Cc1ccc(S(=O)(=O)Nc2ccc3c(c2)C(=O)N([C@@H](C)CO)C[C@@H](C)[C@@H](CN(C)Cc2ccc(C(=O)O)cc2)OCCCC[C@@H](C)O3)cc1`, the cytotoxicity call was “inactive”.
`C[C@H](CO)N1C[C@H](C)[C@H](CN(C)CC2CCCCC2)OCCCC[C@H](C)Oc2ccc(NC(=O)CCCN(C)C)cc2C1=O`: the cytotoxicity call is “inactive”.
With `COc1ccc(NC(=O)Nc2ccc3c(c2)C(=O)N([C@@H](C)CO)C[C@H](C)[C@H](CN(C)Cc2ccccc2)OCCCC[C@@H](C)O3)cc1`, the cytotoxicity call is “inactive”.
The value for `C[C@@H]1CN([C@H](C)CO)C(=O)c2cccc(NC(=O)c3ccc(-c4nccs4)cc3)c2O[C@@H]1CN(C)CC1CCCCC1` was “inactive”.
For the compound `O=C(Cc1cccs1)N1c2ccccc2Sc2ccccc21`, the cytotoxicity call was “active”.
As for `C[C@@H]1CN([C@@H](C)CO)C(=O)c2cc(NC(=O)Nc3ccc(C(F)(F)F)cc3)ccc2O[C@@H]1CN(C)C(=O)Nc1ccccc1`, the cytotoxicity call is “inactive”.
For the compound `Cc1cc(O)c(-c2ccc([C@@H](C)CN)cc2)c2c1[nH]c(=O)c1sccc12`, the cytotoxicity call is “active”.
Regarding `C#CCN([C@H](/C=C/C1CC1)[C@@H](O)CCn1cc(-c2ccc(C(=O)NO)s2)nn1)[C@@H](Cc1ccccc1)C(=O)OC`, the cytotoxicity call is “inactive”.
As for `C[C@H](CO)N1C[C@H](C)[C@H](CN(C)S(=O)(=O)c2cccc(F)c2)Oc2ncc(C#CC3CCCC3)cc2C1=O`, the cytotoxicity call was “inactive”.
`Cc1ccc(S(=O)(=O)N2C[C@@H](O)COC[C@H]3O[C@H](CC(=O)NCc4ccc(Cl)c(Cl)c4)CC[C@@H]32)cc1`: the cytotoxicity call is “inactive”.
As to `COc1ccc(S(=O)(=O)Nc2ccc3c(c2)C(=O)N([C@H](C)CO)C[C@H](C)[C@H](CN(C)C(=O)c2ccccc2)OCCCC[C@H](C)O3)cc1`, the cytotoxicity call was “inactive”.
With `CCCCNc1ccc(C(=O)OCCOCCOCCOCCOCCOCCOCCOCCOCCOC)cc1`, the cytotoxicity call was “inactive”.
For the compound `C[C@H](CO)N1C[C@H](C)[C@H](CN(C)C(=O)CN2CCOCC2)Oc2ncc(/C=C/c3ccccc3)cc2C1=O`, the cytotoxicity call was “inactive”.
For `C[C@@H]1CN([C@H](C)CO)C(=O)c2cc(NS(=O)(=O)c3cn(C)cn3)ccc2O[C@@H](C)CCCCO[C@@H]1CN(C)C(=O)CCCN(C)C`, the cytotoxicity call is “inactive”.
Take `CC(C)(C)OC(=O)C[C@H]1CC=CC[C@H](CC(=O)NCCO)C(=O)N[C@H](Cc2ccccc2)COC1=O`: the cytotoxicity call was “inactive”.
`C[C@@H]1CN([C@H](C)CO)C(=O)c2cccc(NS(=O)(=O)c3cccs3)c2O[C@@H]1CN(C)S(=O)(=O)c1ccc(F)cc1`: the cytotoxicity call is “inactive”.
With `C[C@@H]1CCCCO[C@H](CN(C)C(=O)Nc2ccc(F)cc2)[C@H](C)CN([C@H](C)CO)C(=O)c2cc(NC(=O)Nc3ccc(F)cc3)ccc2O1` the entry was “inactive”.
As to `CSc1c(-c2ccc(Cl)cc2)[nH]c2ccccc12`, the cytotoxicity call is “active”.
For the compound `C[C@@H]1CN([C@H](C)CO)C(=O)c2cc(NC(=O)Cc3ccccc3)ccc2O[C@@H]1CN(C)Cc1ccc(-c2ccccc2)cc1`, the cytotoxicity call was “inactive”.
On to `CC(C)CC#Cc1ccc2c(c1)O[C@H](CN(C)C(=O)c1ccncc1)[C@H](C)CN([C@H](C)CO)S2(=O)=O`, for which the cytotoxicity call is “inactive”.
The value for `O=C(Cn1cc([N+](=O)[O-])cn1)n1cccn1` was “inactive”; that for `COc1ccc(S(=O)(=O)Nc2ccc3c(c2)C(=O)N([C@@H](C)CO)C[C@@H](C)[C@H](CN(C)Cc2ccc(C(F)(F)F)cc2)OCCCC[C@@H](C)O3)cc1` was “active”; that for `Cc1ccc(S(=O)(=O)Nc2ccc3c(c2)CC(=O)N([C@@H](C)CO)C[C@@H](C)[C@@H](CN(C)Cc2ccc(Oc4ccccc4)cc2)O3)cc1` was “inactive”.
As for `Cc1ccc(S(=O)(=O)N(C)C[C@@H]2Oc3ccc(NS(=O)(=O)c4c(C)noc4C)cc3C(=O)N([C@H](C)CO)C[C@@H]2C)cc1`, the cytotoxicity call was “inactive”.
Regarding `COC(=O)[C@H]1c2cc3c(c(O)c2[C@@H](O[C@@H]2O[C@H](C)[C@H](OC)[C@](C)(OC)[C@@H]2OC)C[C@@]1(C)O)C(=O)c1c(O)cc2c(c1C3=O)O[C@H]1O[C@@]2(C)[C@@H](O)[C@H](N(C)C)[C@@H]1O`, the cytotoxicity call was “active”.
With `C[C@@H]1CCCCO[C@H](CN(C)C(=O)C2CCCCC2)[C@H](C)CN([C@@H](C)CO)C(=O)c2cc(NC(=O)Nc3ccc(C(F)(F)F)cc3)ccc2O1` the entry was “inactive”; with `COc1ccc(/C=C/CN2CCC(C(=O)N[C@@H](c3ccc(-c4ccccc4)cc3)c3cnccn3)CC2)cc1`, “active”.
As to `CC1CCN(C(=O)N2c3ccccc3Sc3ccccc32)CC1`, the cytotoxicity call is “inactive”.
As for `C[C@H]1CN([C@@H](C)CO)C(=O)Cc2cc(NC(=O)c3ccncc3)ccc2O[C@@H]1CN(C)S(C)(=O)=O`, the cytotoxicity call is “inactive”.
As to `COc1ccc(CN(C)C[C@@H]2Oc3c(NC(=O)c4cnccn4)cccc3C(=O)N([C@@H](C)CO)C[C@H]2C)cc1`, the cytotoxicity call was “inactive”.
For the compound `C[C@H]1CN([C@@H](C)CO)C(=O)Cc2cc(NC(=O)NC3CCCCC3)ccc2O[C@H]1CN(C)Cc1ccc(C(=O)Nc2ccccc2N)cc1`, the cytotoxicity call is “active”.
As for `Cc1ccc(S(=O)(=O)N(C)C[C@H]2Oc3ccc(NS(C)(=O)=O)cc3CC(=O)N([C@H](C)CO)C[C@H]2C)cc1`, the cytotoxicity call was “inactive”.
Take `O=C(CCCCC(=O)N/N=C/[C@H](O)[C@@H](O)[C@H](O)CO)NO`: the cytotoxicity call was “inactive”.
With `C[C@@H]1CC[C@@]2(OC1)O[C@H]1C[C@H]3[C@H]4C[C@@H](O)[C@H]5C[C@@H](O[C@@H]6O[C@H](CO)[C@H](O[C@@H]7O[C@H](CO)[C@@H](O)[C@H](O[C@@H]8OC[C@@H](O)[C@H](O)[C@H]8O)[C@H]7O[C@@H]7O[C@H](CO)[C@@H](O[C@@H]8O[C@H](CO)[C@@H](O)[C@H](O)[C@H]8O)[C@H](O)[C@H]7O)[C@H](O)[C@H]6O)CC[C@]5(C)[C@@H]4CC[C@]3(C)[C@H]1[C@@H]2C` the entry was “active”.
As for `COc1ccc(S(=O)(=O)N(C)C[C@H]2OCCCC[C@@H](C)Oc3ccc(NS(C)(=O)=O)cc3C(=O)N([C@H](C)CO)C[C@@H]2C)cc1`, the cytotoxicity call is “inactive”.
With `C[C@H]1CCCCO[C@@H](CN(C)C(=O)Cc2ccccc2)[C@@H](C)CN([C@@H](C)CO)C(=O)c2cc(NS(=O)(=O)c3ccc(F)cc3)ccc2O1`, the cytotoxicity call was “active”.
For the compound `CC(C)=CCC[C@](C)(O[C@@H]1O[C@H](CO[C@@H]2OC[C@@H](O)[C@H](O)[C@H]2O)[C@@H](O)[C@H](O)[C@H]1O)[C@H]1CC[C@]2(C)[C@@H]1[C@H](O)C[C@@H]1[C@@]3(C)CC[C@H](O[C@@H]4O[C@H](CO)[C@@H](O)[C@H](O)[C@H]4O)C(C)(C)[C@@H]3CC[C@]12C`, the cytotoxicity call was “inactive”.
With `C[C@H]1CC[C@@H]2C(C(=O)O[C@H]3[C@H]4O[C@@]4(C)[C@H]4[C@@H](O[C@H]5O[C@@H](CO)[C@@H](O)[C@@H](O)[C@@H]5O)OC=C[C@@]34O)=CO[C@H](O[C@H]3O[C@@H](CO)[C@@H](O)[C@@H](O)[C@@H]3O)[C@@H]21` the entry was “inactive”.
As for `C[C@H](CO)N1C[C@H](C)[C@@H](CN(C)C(=O)Nc2ccccc2)Oc2cc(C#C[C@@H](C)O)ccc2S1(=O)=O`, the cytotoxicity call is “inactive”.
With `COC(=O)[C@H](Cc1ccccc1)N1CC(/C=C/C2CC2)=C[C@@H]1[C@@H](O)CCn1cc(-c2ccc(C(=O)NO)s2)nn1` the entry was “inactive”.
With `C[C@@H]1CN([C@H](C)CO)C(=O)c2cc(NS(=O)(=O)c3cn(C)cn3)ccc2O[C@@H]1CN(C)C(=O)Nc1ccccc1` the entry was “inactive”; with `C[C@@H]1CN([C@@H](C)CO)C(=O)c2cc(NS(=O)(=O)c3ccccc3)ccc2O[C@@H]1CN(C)Cc1ccc(-c2ccccc2)cc1`, “active”; with `O=C1O[C@@H](c2ccccc2)[C@@H](c2ccccc2)N2[C@@H](c3ccc(OCCO)cc3)[C@]3(C(=O)Nc4ccc(C#CC5=CCCCC5)cc43)[C@@H](C(=O)N3CCN(c4ncccn4)CC3)[C@H]12`, “inactive”.
`C[C@@H]1CN([C@H](C)CO)S(=O)(=O)c2ccc(-c3cncnc3)cc2O[C@@H]1CN(C)C(=O)c1cccc(F)c1`: the cytotoxicity call is “inactive”.
For `COc1ccc(S(=O)(=O)Nc2ccc3c(c2)C(=O)N([C@H](C)CO)C[C@H](C)[C@H](CN(C)C(=O)CCC(F)(F)F)OCCCC[C@H](C)O3)cc1`, the cytotoxicity call was “inactive”.
As for `S=C1NCN(Cc2ccncc2)CN1`, the cytotoxicity call was “inactive”.
Regarding `C[N+](C)(C)CCCCCC[N+](C)(C)C.[Br-].[Br-]`, the cytotoxicity call was “inactive”.
Consider `C[C@@H]1CCCCO[C@@H](CN(C)Cc2ccc3c(c2)OCO3)[C@@H](C)CN([C@@H](C)CO)C(=O)c2cc(NS(=O)(=O)c3ccc(F)cc3)ccc2O1`, for which the cytotoxicity call was “active”.
Regarding `C[C@H]1CN([C@@H](C)CO)C(=O)c2c(c3ccccc3n2C)-c2ccccc2CO[C@H]1CN(C)S(=O)(=O)c1ccc(C(F)(F)F)cc1`, the cytotoxicity call was “inactive”.
As for `C[C@@H]1CCCCO[C@@H](CN(C)CC2CCCCC2)[C@@H](C)CN([C@@H](C)CO)C(=O)c2cc(NS(=O)(=O)c3ccc(Cl)cc3)ccc2O1`, the cytotoxicity call was “active”.
With `CSc1cccc2sc(Nc3ccc(Cl)cc3)nc12` the entry was “inactive”.
`COc1ccc(-c2cccc(-c3nc(C(=O)NCC(F)(F)F)cc4c3[C@@H](CCO)N([S@](=O)C(C)(C)C)C4)c2)cc1`: the cytotoxicity call was “inactive”.
The value for `C[C@@H]1CCCCO[C@@H](CN(C)S(=O)(=O)c2ccccc2)[C@@H](C)CN([C@@H](C)CO)C(=O)c2cc(NC(=O)Nc3ccc4c(c3)OCO4)ccc2O1` was “inactive”; that for `O=C(C[C@@H]1C[C@@H]2c3cc(NC(=O)Nc4ccccc4)ccc3O[C@@H]2[C@H](CO)O1)NCCN1CCCCC1` was “inactive”.
The value for `O=C(C[C@@H]1CC[C@@H]2[C@H](COC[C@@H](O)CN2S(=O)(=O)c2ccccc2F)O1)NCc1ccccc1F` was “inactive”; that for `C[C@@H]1CCCCO[C@H](CN(C)Cc2ccc(C(F)(F)F)cc2)[C@@H](C)CN([C@@H](C)CO)C(=O)c2cc(NC(=O)Cc3ccccc3)ccc2O1` was “inactive”.
Regarding `C[C@@H]1CN([C@@H](C)CO)C(=O)Cc2cc(NS(=O)(=O)c3ccccc3)ccc2O[C@@H]1CN(C)S(C)(=O)=O`, the cytotoxicity call was “inactive”.
For the compound `CC(C)CC#Cc1ccc2c(c1)O[C@@H](CN(C)C(=O)NC1CCCC1)[C@H](C)CN([C@@H](C)CO)S2(=O)=O`, the cytotoxicity call was “inactive”.
With `Cc1ccc(S(=O)(=O)Nc2cccc3c2O[C@H](CN(C)C(=O)Nc2ccc(C(F)(F)F)cc2)[C@@H](C)CN([C@@H](C)CO)C3=O)cc1`, the cytotoxicity call is “inactive”.
With `Cc1noc(C)c1NC(=O)Nc1ccc2c(c1)C(=O)N([C@@H](C)CO)C[C@H](C)[C@H](CN(C)Cc1ccc(C(F)(F)F)cc1)OCCCC[C@@H](C)O2` the entry was “inactive”; with `COCC#Cc1ccc2c(c1)O[C@@H](CN(C)C(=O)C1CCCCC1)[C@@H](C)CN([C@H](C)CO)S2(=O)=O`, “inactive”.
For the compound `C[C@@H]1CN([C@@H](C)CO)C(=O)c2cc(NC(=O)Cc3ccccc3)ccc2O[C@@H]1CN(C)Cc1ccc(Oc2ccccc2)cc1`, the cytotoxicity call was “active”.
Consider `Cc1noc(C)c1S(=O)(=O)N(C)C[C@H]1OCCCC[C@@H](C)Oc2ccc(NC(=O)Nc3ccc(F)cc3)cc2C(=O)N([C@@H](C)CO)C[C@H]1C`, for which the cytotoxicity call was “inactive”.
As to `O=C(C[C@H]1CC[C@@H](NC(=O)CN2CCOCC2)[C@@H](CO)O1)NC1CCC1`, the cytotoxicity call is “inactive”.
As for `CCS(=O)(=O)Nc1ccc2c(c1)C(=O)N(C)[C@H]1CC[C@@H](CC(=O)NCc3ccccc3F)O[C@H]1CO2`, the cytotoxicity call is “inactive”.
With `COc1ccc(S(=O)(=O)Nc2ccc3c(c2)C(=O)N([C@@H](C)CO)C[C@@H](C)[C@@H](CN(C)S(C)(=O)=O)OCCCC[C@@H](C)O3)cc1`, the cytotoxicity call is “inactive”.
